697 NFkB inh = inhibitors of the PMA/ionomycin-induced NF-kB reporter in 697 B cells. 697 B-cell NF-kB luciferase reporter, 16 h. AID 435022. actives 0.33% (n = 330,000). inhibition, % at 4 µM; in the data active means inhibition above about 35%
Gli-Sufu antag = antagonists of Gli-Sufu signaling. Sufu-KO-LIGHT fibroblasts, Gli luciferase reporter luminescence. actives 0.74% (n = 340,000). AID 588413. inhibition, % at 5 µM;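 active means inhibition above about 55%, limit read from the data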
Jurkat NFkB inh = inhibitors of the PMA/ionomycin-induced NF-kB reporter in Jurkat cells; PMA/ionomycin-induced NF-kB luciferase reporter, luminescence; inhibition, % at 4 µM; actives 0.53% (n = 330,000); AID 435003; in the data active means inhibition above about 50%
Beta cell apopt = beta cell apoptosis inhibition; protection from apoptosis, % (concentration not given with the values); actives 0.8% (n = 300,000); INS-1E cytokine-induced death, ATP luminescence, 48 h; percent of positive-control rescue, neutral wells zero; AID 435005;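 active means Every replicate reaches about 75%, or at least half do and their mean reaches it too, limit read from the data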;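 further: higher means more ATP so stronger rescue from cytokine killing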
Mdm2-MdmX inh = inhibitors of human Mdm2/MdmX interaction; inhibition, % at 8 µM; actives 3% (n = 330,000); O15151+Q00987; SaOS-2 split-luciferase Mdm2/MdmX complementation, luminescence;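 active means inhibition of at least 50% at 8 µM in the primary screen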
Target sequence (O15151 whole entry, looked up): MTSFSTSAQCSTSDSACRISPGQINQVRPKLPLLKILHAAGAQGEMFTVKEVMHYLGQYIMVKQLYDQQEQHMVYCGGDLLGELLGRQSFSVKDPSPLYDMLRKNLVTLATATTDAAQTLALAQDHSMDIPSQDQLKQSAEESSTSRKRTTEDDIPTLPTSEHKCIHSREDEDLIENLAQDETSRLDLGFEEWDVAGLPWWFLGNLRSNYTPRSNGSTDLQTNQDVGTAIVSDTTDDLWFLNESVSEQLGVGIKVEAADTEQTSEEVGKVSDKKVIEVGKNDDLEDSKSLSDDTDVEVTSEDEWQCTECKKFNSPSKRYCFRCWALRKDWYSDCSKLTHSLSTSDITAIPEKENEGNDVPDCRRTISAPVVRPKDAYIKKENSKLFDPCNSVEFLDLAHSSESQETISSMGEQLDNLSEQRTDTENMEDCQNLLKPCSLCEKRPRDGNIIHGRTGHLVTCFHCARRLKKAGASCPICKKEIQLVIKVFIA
Target sequence (Q00987 whole entry, looked up): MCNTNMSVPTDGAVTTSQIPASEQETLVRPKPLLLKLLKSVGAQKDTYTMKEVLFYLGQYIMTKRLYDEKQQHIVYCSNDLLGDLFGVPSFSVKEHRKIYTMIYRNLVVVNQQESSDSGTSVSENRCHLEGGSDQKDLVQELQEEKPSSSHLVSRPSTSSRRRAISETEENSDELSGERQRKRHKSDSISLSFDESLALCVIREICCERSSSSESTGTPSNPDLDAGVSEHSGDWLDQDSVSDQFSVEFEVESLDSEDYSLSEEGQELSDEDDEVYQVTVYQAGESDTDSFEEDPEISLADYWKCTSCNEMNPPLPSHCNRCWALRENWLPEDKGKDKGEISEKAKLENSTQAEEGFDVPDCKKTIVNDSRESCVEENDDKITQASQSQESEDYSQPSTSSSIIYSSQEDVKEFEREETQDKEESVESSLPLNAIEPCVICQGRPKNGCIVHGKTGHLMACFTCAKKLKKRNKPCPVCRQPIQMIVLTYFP
Mdm2-MdmX conf = confirmation of human Mdm2/MdmX interaction inhibitors | Mdm2-MdmX binding, luminescent assay | shares compounds with Mdm2-MdmX inh | actives 55% (n = 10,000) | inhibition, % at 8 µM; in the data active means inhibition above about 40%
Full FLuc ctr = inhibits full-length luciferase, flagging false Mdm2/MdmX hits. actives 77% (n = 6,200). shares compounds with Mdm2-MdmX inh. AID 504607. SaOS-2 full-length luciferase counterscreen, luminescence. inhibition, % at 8 µM;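 active means mean inhibition at 8 µM reaching about 37%, which flags the compound as non-specific, limit read from the data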;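 further: p53-null SaOS-2 cells with luciferase driven by a doxycycline-inducible promoter; compound on cells about two nights before reading with doxycycline added after day one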
Each line names hits and unclear results; the compound was inactive in the other large screens (follow-up assays come after a bar, where shown). Shown are actives, neighbours in structure and some others; about 4% of the full set was active somewhere.

Nc1c(C(=O)NCCc2ccccc2)c2nc3ccccc3nc2n1CCN1CCOCC1	Mdm2-MdmX inh 54.4 (no result: Beta cell apopt) | Mdm2-MdmX conf inactive
c1ccc(-c2cc(-c3ccccc3)[n+](-c3ccccc3)c(-c3ccccc3)c2)cc1	Gli-Sufu antag 72.9, Beta cell apopt 112.8, Mdm2-MdmX inh 89.2 | Mdm2-MdmX conf 91.8 | Full FLuc ctr 56.3
O=C(CCC(=O)N1C[C@H]2C[C@@H](C1)c1cccc(=O)n1C2)NCc1cccc(C(F)(F)F)c1	none (no result: Beta cell apopt)
COc1ccc(CCNC(=O)c2c(N)n(CCN3CCOCC3)c3nc4ccccc4nc23)cc1	Mdm2-MdmX inh 76.2 | Mdm2-MdmX conf inactive
COc1cccc(C(=O)C2CCCN(Cc3cccc4c3OCO4)C2)c1 (configuration not stated)	none
[N-]=[N+]=CC(=O)OC[C@H](N)C(=O)O	none
COC(=O)C1=C(c2cccc(OCc3ccccc3)c2)C[C@@H]2CC[C@H]1N2C(=O)NC1CCN(Cc2ccccc2)CC1	Mdm2-MdmX inh 60.7 | Mdm2-MdmX conf 40.5 | Full FLuc ctr 70.7
COC(=O)[C@@H]1C[C@H]1[C@@H](NP(=O)(c1ccccc1)c1ccccc1)c1ccccc1	Mdm2-MdmX inh 56.3 | Mdm2-MdmX conf 40.2 | Full FLuc ctr 62.7
CCCCCn1c(=O)c(C(=O)NCc2ccncc2)c(O)c2ccccc21	Mdm2-MdmX inh 51.4 | Mdm2-MdmX conf inactive
CC(NC1CCCCC1)C(O)C12CC3CC(CC(C3)C1)C2 (configuration not stated)	none
CCCCCn1c(=O)c(C(=O)Nc2ccccn2)c(O)c2ccccc21	Mdm2-MdmX inh 53.9 (no result: Beta cell apopt) | Mdm2-MdmX conf inactive
COC(=O)C1=C(c2ccccc2OCc2ccccc2)C[C@@H]2CC[C@H]1N2C(=O)NC1CCN(Cc2ccccc2)CC1	Mdm2-MdmX inh 51.0 | Mdm2-MdmX conf inactive
CCCCn1c(=O)c(C(=O)NCCc2ccccc2)c(O)c2ccccc21	none
CC(C)[C@H]1CC2C3CC=C4C[C@@H](O)CC[C@]4(C)C3CC[C@]2(C)[C@H]1O (some centres not stated)	none
O=C1CN=C(c2ccc(Br)cc2)c2c(sc3c2CCCC3)N1CCN1CCCCC1	none
CCCCn1c(=O)c(C(=O)NCc2ccc(Cl)cc2)c(O)c2ccccc21	Mdm2-MdmX inh 51.8 (no result: Beta cell apopt) | Mdm2-MdmX conf inactive
COc1cc(C2(C#N)CCN(C)CC2)cc(OC)c1OC	none (no result: 697 NFkB inh, Jurkat NFkB inh, Beta cell apopt, Mdm2-MdmX inh)
Cc1ccc2c(c1)C1C[N+](C)(CC(=O)c3ccc(Cl)cc3Cl)CCC1N2C(=O)c1ccc(F)cc1 (configuration not stated)	none
Cc1ccccc1-n1c(O)c(/C=N/N2CCOCC2)c(=O)[nH]c1=S	none (no result: Beta cell apopt)
COc1ccc(CCN)cc1OC	none
O=[N+]([O-])c1cc(F)c(N2CCCCC2)cc1Br	none
COC(=O)C1=C(c2cc3ccccc3s2)C[C@@H]2CC[C@H]1N2C(=O)NCc1ccc(C(F)(F)F)cc1	Mdm2-MdmX inh 57.4 | Mdm2-MdmX conf inactive
COC(=O)C1=C(c2ccc(F)cc2OCc2ccccc2)C[C@@H]2CC[C@H]1N2C(=O)NC1CCN(Cc2ccccc2)CC1	Mdm2-MdmX inh 76.2 | Mdm2-MdmX conf inactive | Full FLuc ctr 60.4
COc1ccc(CN2CCN(C(=O)Cc3ccccc3)CC2)cc1Br	none (no result: Beta cell apopt)
COc1ccc2c(c1OC)C(=O)OC2c1c(O)n(C2CCCCC2)c(=O)[nH]c1=O (configuration not stated)	none
Cc1ncc2n1-c1ccc(Cl)cc1C(c1ccccc1F)=NC2	Mdm2-MdmX inh 51.1 (no result: Beta cell apopt) | Mdm2-MdmX conf inactive
COc1cc2c(cc1OC)-c1c(OC)c(OC)c(OC)c3ccnc(c13)C2=O	Beta cell apopt 89.2, Mdm2-MdmX inh 72.4 | Mdm2-MdmX conf 43.7 | Full FLuc ctr inactive
COc1ccccc1C1=NCc2nnc(C)n2-c2ccc(Cl)cc21	none
CC(=O)O[C@@H]1/C=C/[C@](C)(O)C[C@@H](C)C/C=C/[C@H]2[C@@H]3O[C@]3(C)[C@@H](C)[C@H]3[C@H](Cc4ccccc4)NC(=O)[C@@]312	Mdm2-MdmX inh 77.8 | Mdm2-MdmX conf 51.5 | Full FLuc ctr 42.2
O=C(Nc1cccc(C(F)(F)F)c1)c1cccn(Cc2ccc3c(c2)OC(F)(F)O3)c1=O	none
CC[C@H](C)[C@@H]1O[C@@]2(C=CC1C)CC1C[C@@H](CC=C(C)C(O[C@H]3CC(OC)C(O[C@H]4CC(OC)C(O)C(C)O4)C(C)O3)C(C)C=CC=C3CO[C@@H]4C(O)C(C)=C[C@@H](C(=O)O1)[C@]34O)O2 (some centres not stated)	Mdm2-MdmX inh 84.7 (no result: Gli-Sufu antag) | Mdm2-MdmX conf inactive
Cc1cccc(-n2c(O)c(/C=C3/C(c4ccccc4)=Nc4ccccc43)c(=O)[nH]c2=O)c1	Mdm2-MdmX inh 53.6 | Mdm2-MdmX conf 57.0 | Full FLuc ctr inactive
NCCc1ccc(OCc2ccccc2)c(OCc2ccccc2)c1	Mdm2-MdmX inh 92.4 | Mdm2-MdmX conf inactive
COc1ccc(/C=C/C(=O)c2c(O)n(CCC3=CCCCC3)c(=O)[nH]c2=O)cc1OC	Mdm2-MdmX inh 69.5 | Mdm2-MdmX conf inactive
Cc1ccc(Oc2cc(NN3CCCCC3)c([N+](=O)[O-])cc2[N+](=O)[O-])c([N+](=O)[O-])c1	Mdm2-MdmX inh 50.6 | Mdm2-MdmX conf inactive
CC(C)(O)C1C2OC(=O)C1C1(O)CC3OC34C(=O)OC2C14C (configuration not stated)	none (no result: 697 NFkB inh, Jurkat NFkB inh, Beta cell apopt, Mdm2-MdmX inh)
COc1ccc(C[C@@H]2c3cc(O)c(OC)cc3CCN2C)cc1O	none
Cc1nn(Cc2ccccc2)c(C)c1C(=O)O	none
COc1ccc(CNCCc2c(C)[nH]c3ccc(OC(F)(F)F)cc23)c(OC)c1	Gli-Sufu antag 56.7, Beta cell apopt 87.9, Mdm2-MdmX inh 87.0 | Mdm2-MdmX conf 52.7 | Full FLuc ctr 52.3
CCOC(=O)c1ccc(-[n+]2c(-c3ccccc3)cc(-c3ccccc3)cc2-c2ccccc2)cc1	Beta cell apopt 122.8, Mdm2-MdmX inh 93.0 | Mdm2-MdmX conf 61.2 | Full FLuc ctr inactive
O=c1[nH]c(O)c(N=Nc2ccc3c(c2)OCCO3)c(=O)[nH]1	Mdm2-MdmX inh 57.9 | Mdm2-MdmX conf 67.5 | Full FLuc ctr 78.0
Nc1c(C(=O)NCCN2CCOCC2)c2nc3ccccc3nc2n1Cc1ccccc1	none
C[C@@H]1CC[C@@]2(NC1)O[C@H]1C[C@H]3[C@@H]4CC=C5C[C@@H](O)CC[C@]5(C)[C@H]4CC[C@]3(C)[C@H]1[C@@H]2C	Mdm2-MdmX inh 57.8 | Mdm2-MdmX conf inactive
COC(=O)C1=C(c2ccc(Cl)c(C(F)(F)F)c2)C[C@@H]2CC[C@H]1N2C(=O)NCC1CC1	none
CCOC(=O)c1cccc(-[n+]2c(-c3ccccc3)cc(-c3ccccc3)cc2-c2ccccc2)c1	Beta cell apopt 135.1, Mdm2-MdmX inh 88.7 | Mdm2-MdmX conf 50.2 | Full FLuc ctr inactive
C=CCn1c(O)c(C(C)=NCCC2=CCCCC2)c(=O)[nH]c1=O	none (no result: Beta cell apopt)
O=NN1CCCCC1	none

Compound activity from PubChem.
